Measurements published in PubChem BioAssay (NCI).
Compounds without any hit were thinned out: in the full panel of roughly 79,000, 15% have a hit. A number with no mark means an inactive call. Activity calls are given as the source filed them. Cut-off read from the data, not from the text of the source: active = growth inhibition above about 70%; inactive = the rest.

Key:
[1] = NCI Yeast Anticancer Drug Screen. Data for the rad50 strain (AID 155);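 note: 0% = growth of vehicle-only cultures of the same strain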; conditions: S. cerevisiae rad50 strain growth inhibition; at 50.0 µM; active compounds read high
How it was run: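 Cells are treated with compound, grown, and their growth is then scored against vehicle-only cultures of the same repair-deficient yeast strain.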

[2] = NCI Yeast Anticancer Drug Screen. Data for the mec2-1 strain (AID 157); conditions: S. cerevisiae mec2-1 strain, at 50.0 µM, active compounds read high
How it was run: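 Test agents were screened against the mec2-1 yeast strain, with defined DNA repair or cell cycle alteration. Growth was scored as inhibition against vehicle-only controls.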

[3] = NCI Yeast Anticancer Drug Screen. Data for the sgs1 mgt1 strain (AID 161);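 note: 0% = growth of cultures given vehicle only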; conditions: S. cerevisiae sgs1 mgt1 strain, at 50.0 µM, active compounds read high
How it was run: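 Mutant yeast exposed to compound; growth scored against vehicle-only wells.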

[4] = NCI Yeast Anticancer Drug Screen. Data for the cln2 rad14 strain (AID 165);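 note: 0% = growth equal to vehicle treated cultures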; conditions: S. cerevisiae cln2 rad14 strain, at 50.0 µM, active compounds read high
How it was run: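 Growth of compound-exposed yeast (cln2 rad14 genotype) measured and expressed as inhibition relative to vehicle.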

[5] = NCI Yeast Anticancer Drug Screen. Data for the bub3 strain (AID 167); conditions: S. cerevisiae bub3 mutant strain, at 50.0 µM, active compounds read high
How it was run: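 Part of a panel of yeast mutants defective in DNA damage repair or cell cycle regulation. Each strain is grown with compound, and inhibition is calculated relative to solvent-treated cultures.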

[6] = NCI Yeast Anticancer Drug Screen. Data for the mlh1 rad18 strain (AID 175); conditions: S. cerevisiae mlh1 rad18 strain growth inhibition; at 50.0 µM; active compounds read high
How it was run: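 In this whole-cell yeast screen, a strain with altered DNA damage repair is challenged with compound, and its growth is measured against matched vehicle-treated controls.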

Structure (SMILES)	growth inhibition [1]	growth inhibition [2]	growth inhibition [3]	growth inhibition [4]	growth inhibition [5]	growth inhibition [6]
COC(=O)c1ccccc1C(=O)c1c(C)cc(C)cc1C	13.8%	28.2%	34.1%	-64%	46.9%	50.3%
CN(C(=S)S(=O)(=O)C12CC3CC(CC(C3)C1)C2)c1ccccc1	28.8%	4.7%	4.35%	-11.5%	17.5%	-24.9%
O=Cc1ccc(Cl)c(Cl)c1	-3.55%	-9.5%	-18.8%	-16.9%	-5.85%	-23.1%
O=C(Nc1c(Cl)cc(Cl)cc1Cl)ON=C1CCCCC1	1.2%	-19%	11.1%	12.9%	15.5%	3.6%
CN(C)c1ncnc2c1cnn2C	-9.55%	-0.6%	9.3%	-13.6%	-0.7%	2.65%
CC(=O)OCC1OC(n2cnc3c(=S)nc(N)[nH]c32)C(OC(C)=O)C1OC(C)=O (centres undefined)	73% (active)	42%	48.5%	-12.4%	11.1%	24.6%
Cc1ccc(NC(=O)c2ccccc2Cl)cc1	12.4%	-4.35%	-13.3%	-42%	-6.3%	6.05%
Nc1ccc(F)c(Cl)c1F	-11%	-7.8%	-14.3%	-24.8%	-1.75%	-1.8%
Cc1c(-c2ccc(C3CCCCC3)cc2)nc2ccc(F)cc2c1C(=O)O	15.3%	8.15%	12.3%	5.3%	1.8%	-15.2%
C=CCN1CCCC1=O	7.85%	10.6%	1.5%	-18.6%	-16.2%	4.05%
COc1cc2c(c(OC)c1OC)-c1ccc(SC)c(=O)cc1[C@@H](NC1OC(CO)C(O)C(O)C1O)CC2 (some centres undefined)	-10.6%	-1.85%	5.25%	6.2%	5.05%	3.45%
CCNC(=O)OCCc1c2ccccc2nc2ccccc12	51.4%	36.5%	42.4%	36.1%	12.7%	54.2%
Cc1cc(Cc2ccccc2)c(O)c(Cc2ccccc2)c1	50.1%	3.3%	32%	38%	12.3%	42.7%
O=c1cc(C(F)(F)F)[nH]c(=S)[nH]1	-21.9%	-5.05%	-15.8%	-20.9%	-24.8%	-26.2%
CC(C)N(CCCC#N)C(C)C	9.9%	-11.6%	-5.25%	10.4%	-17.2%	8.05%
COC(=O)c1cccc([N+](=O)[O-])c1	-11.3%	-5.7%	-4.7%	-31.3%	-0.4%	-9.9%
CCC(=O)C1C(=O)c2ccccc2C1=O	20.9%	-12.6%	-17.5%	-13.8%	6.1%	20.4%
Cc1cc(Nc2ccc3c(c2)OCO3)c2cc3c(cc2n1)OCO3	10.6%	-9.15%	-14.9%	3.8%	-0.5%	-42.1%
CC(=O)N(C)N=Nc1ccc(C)cc1	3.7%	-23.6%	-13.6%	4%	0.1%	-4.05%
CCN(Cc1ccc(Cl)c(Cl)c1)c1ccc2nc(N)nc(N)c2c1C	40%	84.6% (active)	50.9%	40.3%	6.15%	29.9%
O=C(O)c1cccc(-n2ncc(Cl)c(Cl)c2=O)c1	8.4%	-0.95%	19.2%	19%	21.4%	19.6%
CC(c1ccccc1)N1C(=O)CSC1=S (centres undefined)	37.1%	30.5%	22.8%	35.8%	53.6%	52.1%

Structure (SMILES)	growth inhibition [1]	growth inhibition [2]	growth inhibition [3]	growth inhibition [4]	growth inhibition [5]	growth inhibition [6]
COc1ccc(C2CC(c3ccccc3)=Nc3ccccc3S2)cc1 (centres undefined)	-12.1%	-17.9%	16%	-11.3%	25.2%	0.95%
CC(C)C1CCC(C)C(O)C1 (centres undefined)	26.7%	6.35%	8.55%	8.9%	-0.55%	12.8%
Cc1ccc(C)c(CCO)c1	-22.1%	-38.5%	-30.5%	-2.9%	-21.4%	-7.3%
OC(CBr)CCBr (centres undefined)	-28.7%	-31.1%	-39.6%	3.45%	-32.1%	-32%
COc1nc(Nc2cccc(C(F)(F)F)c2)nc(OC)n1	8.5%	-8%	15.4%	7.9%	23.2%	6.25%
ClCC(Cl)C1CCC(Cl)C(Cl)C1 (centres undefined)	10.5%	6.1%	-7.85%	-3.9%	8.65%	19.8%
Cc1ccccc1NC(=O)Oc1ccc(Cl)cc1C(=O)c1ccccc1	-0.15%	-27.4%	18.7%	24.4%	21.2%	11.4%
Oc1cc2ccccc2c(-c2c(O)c(O)cc3ccccc23)c1O	89.5% (active)	85% (active)	83.7% (active)	83.6% (active)	87% (active)	91.7% (active)
CC(C)c1ccc(C(=O)OCCCl)cc1	29.7%	9%	6.6%	-3.05%	-4.2%	23.8%
CCN(C(=O)Nc1ccccc1Cl)c1ccccc1	8.75%	13.1%	8.8%	2.95%	7.8%	11.6%
OCC(O)COc1ccc(Cl)cc1Cl (centres undefined)	22.2%	6.25%	25.8%	8.85%	10.1%	16.8%
CC1(C)OC2C(CO)OC(n3ccc(=O)[nH]c3=O)C2O1 (centres undefined)	1.9%	0.9%	-12.3%	-7.3%	10.5%	-4.35%
CCOP(=O)(OCC)/C(=C\N1C(=O)CC(=O)NC1=S)C(=O)OC	-29.9%	-31.4%	-18.9%	7.6%	-6.45%	-5.55%
Cc1onc(-c2ccccc2Cl)c1C(=O)Cl	-41.3%	-41.3%	-13.2%	4.5%	-31.1%	-29.3%
CCOC(=O)c1cc(Cl)c(O)c(Cl)c1	4.5%	-14%	1.4%	11.7%	3.25%	13.9%
O=C(Nc1cccc(Cl)c1)c1ccc(Cl)cc1Cl	1.95%	5.85%	2.2%	-48.5%	20.6%	0.1%
Cc1c(Cl)cccc1NC(=S)NC(=O)c1ccccc1	23.7%	28.2%	14.8%	0.4%	35.4%	18.1%
CC(=O)/C(C)=N\OC(=O)Nc1ccccc1	1.2%	-8.2%	-2.65%	-7%	9.4%	-9.95%
Clc1ccc(/C=C/c2ccccn2)cc1	21.1%	2.05%	9.3%	-16.2%	7.5%	28.4%
CN1CCCN(C(c2ccccc2)c2ccc(Cl)cc2)CC1 (centres undefined)	3.9%	-16.9%	1.95%	19.9%	27.6%	10.5%
CCCCN(C(=O)CC)c1ccccc1	23.7%	-29.8%	9.5%	-22.4%	-12.9%	-62.5%
OCC1CCC(O)C(CO)N1 (centres undefined)	-6.65%	-29.6%	-22.7%	8.85%	-16.2%	-15.8%
